Screening results (PubChem BioAssay)
Pf growth 96h: inhibits malaria parasite growth, 96 h. P. falciparum luciferase reporter growth, 96 h. Potency, µM (series often up to 28.7 µM), for the others: at the top dose activity change, negative = inhibition, hits mostly inhibitors. 320,000 tested, 6.9% active; note: % is set by controls: 0 for no effect and ±100 for the full control effect
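Infected RBCs, 2% Hct / 0.05% parasitemia final; luciferase-reporter P. falciparum; cpd 96 h, 37 C, 5% CO2; luciferase detection reagent; luminescence.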
SARS PLP yeast: inhibitors of SARS-CoV papain-like protease in yeast | 330,000 tested, 0.19% active | AID 485353 | S. cerevisiae expressing SARS-CoV PLpro, growth rescue | Potency, µM (titrated, usually from 32.9 µM), inactives show top-dose activity, positive = growth rescue, most hits filed as activators; calls by dose curve; note: 0% is about no effect; nearly all actives have a fitted effect of over 55% in size
NS1 function inh: inhibitors of influenza NS1 protein function. 270,000 tested, 0.4% active. Potency, µM (doses to about 46.1 µM), for the others: at the highest dose activity, positive = more growth. AID 2326; calls by dose curve; note: actives are rising curves; nearly all actives have a fitted effect of over 50% in size
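Compounds were scored for reversing the slow growth caused by influenza A NS1 in S. cerevisiae, measured by optical density at 600 nm. Assay medium contained 2% galactose at pH 6.0; NS1-free yeast of the same strain were the positive control.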
RE007 growth inh: less growth of the S. pombe RE007 Vpr strain; S. pombe RE007 Vpr strain, BacTiter-Glo ATP luminescence, 24 h; Potency, µM (top dose mostly 92.2 µM), without a hit: at the top dose activity change, negative = less growth, most hits filed as inhibitors; 360,000 tested, 0.21% active; AID 651644; active = well fitted falling curve with a large enough effect; inconclusive = small, poorly fitted or top-dose-only effect; inactive = no such curve, though single readings can be large or run the other way; note: % is set by controls: 0 for no effect and ±100 for the full control effect; nearly all actives have a fitted effect of over 50% in size
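Fission yeast strain RE007, carrying one chromosomally integrated HIV-1 vpr copy, was seeded at OD 0.01 in PMG+AL medium with 23 nL pinned compound. After 24 h at 30 °C and 99% humidity, viability was read by BacTiter-Glo luminescence.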
Pf growth 48h: P. falciparum growth inhibition at 48 hours (one generation); P. falciparum luciferase growth in erythrocytes, 48 h; Potency, µM (titrated, usually from 28.7 µM), without a hit: at the highest dose activity change, negative = inhibition, most hits filed as inhibitors; 310,000 tested, 5.9% active; note: % is set by controls: 0 for no effect and ±100 for the full control effect
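Growth was read as firefly luciferase luminescence after a 48 h, 37 C, 5% CO2 exposure of compounds to reporter-bearing P. falciparum cultures (0.1% parasitemia, 2% hematocrit final) in Albumax-supplemented RPMI 1640.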
* marks the source's active call; other numbers are inactive results; ? = inconclusive; . = no result shown; [ ] = remark or other dose. Hits are enriched below; roughly 9.5% of the tested compounds scored in any of these assays. Unless noted, calls come from the whole dose curve; as a rule, active = well fitted inhibition curve with a large enough effect; inconclusive = small, poorly fitted or top-dose-only effect, or another doubt; inactive = no such curve, though single readings can be large or run the other way. Potency is the fitted concentration of half-maximal effect.

SMILES	Pf growth 96h	SARS PLP yeast	NS1 function inh	RE007 growth inh	Pf growth 48h
COCC(C)n1c(SCC(=O)Nc2sccc2C(N)=O)nc2ccccc2c1=O (stereo unspecified)	?	1%	.	9%	9.3µM*
CCCCOc1ccc(CC(=O)NO)cc1	0.23µM*	12%	-30%	-8%	0.41µM*
CCCC(=O)c1cn(CC(=O)OC)c2ccccc12	1µM*	?	-10%	-10%	7%
CCc1ccc(NC2=NCC(=O)N2Cc2ccc3c(c2)OCO3)cc1	9.3µM*	-10%	-13%	-10%	0%
COc1cc2c(cc1OC)C(C)N(C(=O)c1cc3n(n1)C(C(F)(F)F)CC(c1ccco1)N3)CC2 (stereo unspecified)	.	24%	-14%	-14%	6.6µM*
Cc1ccc(/C=C/C(=O)O)cc1S(=O)(=O)Nc1ccccc1C(=O)O	10µM*	0%	-2%	-3%	-10%
COC(=O)C(c1ccccc1Cl)N1CCc2sccc2C1 (stereo unspecified)	11µM*	.	.	.	?
COC(=O)C1=C(c2cccc(OC)c2OC)C[C@@H]2CC[C@H]1N2C(=O)NCc1ccccc1	.	.	.	29%	.
COc1cc(C2C3=C(CCCC3=O)Nc3[nH]n(-c4ccccc4)c(=O)c32)ccc1O (stereo unspecified)	?	4%	10%	3%	5.2µM*
CCn1c(=S)ccc2ccc(OC)cc21	30%	1%	0%	-2%	12%
NC(N)=NN=C1CCC(c2ccccc2)CC1 (stereo unspecified)	4%	6%	-6%	-9%	6%
O=C(CSc1cccc2cccnc12)N/N=C/c1ccc(F)cc1	11%	-1%	-9%	-6%	-4%
c1ccc(CN2CCC3CC2c2cc(N4CCCCC4)ccc23)cc1 (stereo unspecified)	.	.	.	6%	.
Cc1ccc2cc(C)c3nnc(SCC(=O)Nc4nc5c(s4)CCCC5)n3c2c1C	12µM*	-2%	0%	3%	-7%
CCOc1cc(CNCCc2c[nH]c3ccccc23)cc(Cl)c1OCC(N)=O	4.7µM*	0%	2%	-6%	?
COCCNC(=O)C1(C)CCCN(Cc2cc3ccccc3o2)C1 (stereo unspecified)	.	.	.	3%[18.4 µM]	.
CCc1noc(C)c1C(=O)OCC(=O)NC(C)c1ccccc1 (stereo unspecified)	31%	1%	.	7%	-5%
CC(C)c1ncc(C(O)c2ccccc2)n1C (stereo unspecified)	22%	1%	-2%	-4%	8%
CC(=O)C1=C(C)Nc2ncnn2C1c1cccc(Br)c1 (stereo unspecified)	?	0%	0%	11%	.
CCOc1cc(CNC(C)(C)CO)cc(Br)c1OCc1ccc(Cl)cc1Cl	9.3µM*	-7%	-119%	-11%	?
CC(C)CCNC(=O)C(=O)Nc1ccc2c(c1)N(S(=O)(=O)c1cccs1)CCC2	?	-3%	.	21%	5.9µM*
CCOC(=O)c1c(CSC(=N)N)n(C)c2cc(Br)c(OC(C)=O)cc12	-8%	-4%	17%	3%	?
CCCCN(C(=O)c1ccc2c(c1)S(=O)(=O)N=C1CCCCCN12)c1c(N)n(CCCC)c(=O)[nH]c1=O	5%	-1%	.	4%	-2%
COc1ccc(-c2nn(-c3ccccc3)cc2C(=O)OCC(=O)c2ccc(C)c([N+](=O)[O-])c2)cc1	?	1%	3%	1%	10µM*
Cc1c(C(=O)NN2CCCCC2)nn(-c2ccc(Cl)cc2Cl)c1-c1ccc(Cl)cc1	8.5µM*	.	.	.	?
SMILES	Pf growth 96h	SARS PLP yeast	NS1 function inh	RE007 growth inh	Pf growth 48h
Cc1c([N+](=O)[O-])c([N+](=O)[O-])nn1CC(=O)N1CCCCC1	1%	8%	-19%	22%	0%
O=C(CSc1ccccc1)Nc1nc2ccccc2[nH]1	125%	-6%	8%	15%	123%
O=C(NC12CC3CC(CC(C3)C1)C2)c1ccc(N2CCNCC2)c([N+](=O)[O-])c1	?	0%	3%	4%	5.2µM*
CN(CC(=O)Nc1ccccc1C(=O)NC1CC1)Cc1ccc(N(C)C)cc1	-14%	-6%	.	-2%	-1%
C[C@@H]1C[C@H](C)CN(S(=O)(=O)c2cc(Cl)c(Oc3ccc([N+](=O)[O-])cc3Cl)c(Cl)c2)C1	.	.	-5%	.	.
CCCNC1=C(C)C(=O)C2=C(C1=O)C(COC(N)=O)[C@]1(OC)C3NC3CN21 (stereo partly specified)	0.19µM*	1%	0%	0%	1.3µM*
Cc1nc(N)c(CC(Br)CBr)c(Cl)n1 (stereo unspecified)	?	3%	8%	5%	0.074µM*
CCN(CC)CCNC(=O)c1ccc(NC(=O)c2ccc3c(c2)CCC3)cc1	3.7µM*	3%	-3%	1%	5.2µM*
Fc1ccc(C(CCNCc2ccccn2)c2ccc(Cl)cc2)cc1 (stereo unspecified)	?	-3%	-5%	3%	9%[0.00184 µM]
O=C1CC(c2ccsc2)c2cc3c(cc2N1)OCCO3 (stereo unspecified)	12µM*	-2%	-5%	0%	?
O=c1n(-c2ccccc2)c(=O)n2n1CC(O)C2	-15%	-5%	.	-1%	-1%
COc1ccc(N2CCN(C(=O)CSc3nnc4c(C)cc5c(C)cc(C)cc5n34)CC2)cc1	-4%	2%	12%	11%	2.9µM*
O=C(Nc1cccnc1)c1cn(-c2ccccc2)nc1-c1cccs1	13%	-8%	-24%	10%	0.59µM*
COC(CNC(=O)c1ccc(CS(=O)(=O)c2ccccc2)o1)OC	?	-1%	3%	1%	3%
CCc1nc2ccc(C(=O)N3CCN(c4ccccc4)CC3)cn2c1N(CCC(C)C)CCN(C)C	.	.	.	-5%[18.4 µM]	.
CCN(CC)S(=O)(=O)c1cccc(NC(=O)c2ccccc2Br)c1	?	-3%	.	4%	10µM*
Cc1nnc(SCC(=O)Nc2ccc3c(c2)OCO3)o1	13µM*	-2%	-5%	-22%	7%
O=C(C1CCCN(S(=O)(=O)c2ccc(Cl)cc2)C1)N(Cc1cccs1)C1CC1 (stereo unspecified)	1%	-2%	-20%	15%	13µM*
COC(=O)CN(C#N)c1nc(OC)nc(N(C)C)n1	4%	1%	-5%	13%	-5%
